Screens deposited in PubChem BioAssay by The Scripps Research Institute Molecular Screening Center.
TLR9-MyD88 inh – inhibitors of TLR9-MyD88 association in cells, primary screen, cell-based, CHO, BLA complementation, fluorescence | CCF4 FRET ratio | hit rate 0.21% among 340,000 | inhibition, % at 4.98 µM | AID 504734, 2011 | Toll-like receptor 9 (Homo sapiens) + Myeloid differentiation primary response protein …;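 active = inhibition above the mean over all tested compounds plus 3 SD, cut at about 21% in these data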
NOD2-RIPK2 inh – NOD2-RIPK2 binding disruptors in cells, primary screen, fluorescence, CHO cells, BLA complementation; hit rate 0.38% among 360,000; CCF4 ratio; AID 624267, 2012; inhibition, % at 4.98 µM; in the data active = inhibition above about 21%
Target sequence (O43353 whole entry, looked up): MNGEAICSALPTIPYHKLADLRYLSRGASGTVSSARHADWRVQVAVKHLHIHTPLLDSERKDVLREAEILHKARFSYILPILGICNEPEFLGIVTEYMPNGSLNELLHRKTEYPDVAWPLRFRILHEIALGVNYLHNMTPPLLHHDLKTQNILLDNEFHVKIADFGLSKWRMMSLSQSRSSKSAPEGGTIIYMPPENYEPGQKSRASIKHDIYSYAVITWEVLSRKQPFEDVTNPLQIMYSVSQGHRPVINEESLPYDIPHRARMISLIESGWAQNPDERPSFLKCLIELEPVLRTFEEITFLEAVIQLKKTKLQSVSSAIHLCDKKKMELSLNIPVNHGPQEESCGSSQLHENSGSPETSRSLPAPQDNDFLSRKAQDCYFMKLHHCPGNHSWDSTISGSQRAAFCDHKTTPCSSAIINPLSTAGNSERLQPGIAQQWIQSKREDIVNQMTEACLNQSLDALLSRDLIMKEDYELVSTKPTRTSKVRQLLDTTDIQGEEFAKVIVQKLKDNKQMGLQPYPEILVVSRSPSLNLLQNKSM
rCAG RNA binder – binders of r(CAG) RNA repeats, primary screen, biochemical, fluorescence. r(CAG) RNA repeat, TO-PRO-1 dye displacement fluorescence. AID 651821, 2012. hit rate 1.3% among 370,000. inhibition, % at 3 µM;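 active = inhibition above the plate cutoff, the mean of all test compounds on that plate plus 3 SD, cut at about 35% in these data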;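 note: higher means more dye released from RNA so lower well fluorescence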
TLR4-MyD88 BLA – inhibitors of TLR4-MyD88 association in cells, primary screen, cell-based, HeLa CL3-4, BLA complementation, FRET ratio; HeLa CL3-4 TLR4/MyD88 BLA complementation; inhibition, % at 8.4 µM; hit rate 0.18% among 200,000; AID 861, 2007; in the data active = inhibition above about 25%
PRMT1 inh – PRMT1 methyltransferase inhibitors, primary screen, biochemical, fluorescence polarization | recombinant PRMT1, activity-based probe fluorescence polarization | Protein arginine N-methyltransferase 1 (Homo sapiens), Q99873 | hit rate 1.3% among 370,000 | inhibition, % at 2.79 µM;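 active = inhibition above about 21% made by adding two undisclosed values, limit read from the data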
ABHD5 PLIN5 PPI – ABHD5-PLIN5 interaction inhibitors, primary screen, cell lysate, split luciferase complementation, luminescence. hit rate 0.78% among 360,000. Perilipin-5 (Homo sapiens) + 1-acylglycerol-3-phosphate O-acyltransferase ABHD5 (Homo …. Split G. princeps luciferase complementation, 4 h. inhibition, % at 4 µM;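 active = inhibition above the mean inhibition across every tested compound plus 3 SD, cut at about 22% in these data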
Hits are given with their value; . = inactive; / = no result given. Sampled rows, rich in hits. Any-hit rate of the full collection: about 3.3%.

SMILES	TLR9-MyD88 inh	NOD2-RIPK2 inh	rCAG RNA binder	TLR4-MyD88 BLA	PRMT1 inh	ABHD5 PLIN5 PPI
Cc1ccc(C(=O)/C=C/C(=O)c2ccc(C)cc2)cc1	.	.	.	.	.	23
O=C(Nc1ccc2nc3n(c(=O)c2c1)CCCCC3)c1cc([N+](=O)[O-])ccc1F	.	.	.	/	.	.
O=C1/C(=C/c2cccnc2)SC(=S)N1NS(=O)(=O)c1ccccc1	.	.	.	/	23	.
COc1cccc2sc(Nc3nc4ccc(NC(C)=O)cc4s3)nc12	.	.	49	.	.	.
Cn1nnnc1SCC1=C(C(=O)O)N2C(=O)C(NC(=O)Cn3nc(C(F)F)cc3C3CC3)C2SC1 (configuration not stated)	.	.	.	.	24	.
COc1cccc(-c2noc(Cn3nc(C)c([N+](=O)[O-])c3C)n2)c1	.	.	.	.	23	.
O=C(NCCc1ccccc1)OCc1cn(Cc2cccc(Cl)c2)nn1	/	/	.	/	.	/
O=c1cc(O)n(C2CCCCCC2)c(=O)[nH]1	.	.	.	/	24	.
CO[C@H](C(=O)N(C)C[C@@H]1OCc2ccccc2-c2c(n(C)c3ccccc23)C(=O)N([C@H](C)CO)C[C@@H]1C)c1ccccc1	.	.	.	/	.	.
O=C1CC(N2CCCC2)=NC(=O)N1c1ccc(Br)cc1	/	/	.	/	.	/
Cc1noc(C(=O)NCc2ccc(F)cc2)c1Cl	.	.	.	.	.	.
CCOC(=O)/C(=C\c1ccc(N2CCC(c3ccccc3)=N2)cc1)C(C)=O	.	.	.	/	.	.
O=C(O)CC1S/C(=N/N=C/C=C/c2ccccc2[N+](=O)[O-])NC1=O (configuration not stated)	.	.	.	.	.	.
CCOC(=O)C1=NN(C(=O)Nc2ccc(OC)cc2)C2C(=O)N(c3cccc(C(F)(F)F)c3)C(=O)C12 (configuration not stated)	.	.	54	.	.	.
CC(C)CNC(=O)OCc1cn(Cc2cccc(F)c2)nn1	/	/	.	/	.	/
O=C(O)CCCCN1C(=O)/C(=C\c2ccc(OCc3ccccc3)c(OCc3ccccc3)c2)SC1=S	.	.	.	/	.	.
Fc1ccccc1-c1n[nH]c(=S)n1/N=C/c1c[nH]c2ccccc12	.	.	.	/	24	.
CCN(CC)c1ccc(N=Cc2cc(Br)ccc2O)cc1	.	.	.	.	22	.
c1ccc(-c2nc(-c3ccco3)n3ccccc23)cc1	.	.	.	.	24	.
Cc1ccc(CN2CCNC(=O)C2CC(=O)NCCCn2nnc3ccccc32)cc1 (configuration not stated)	.	.	.	/	.	.
CC(C)C(=O)N(c1ccc2oc(=O)sc2c1)S(=O)(=O)c1ccccc1	.	.	.	.	48	.
C[C@H](NC(=O)[C@@H]1Cc2ccccc2CN1C(=O)OC(C)(C)C)C(=O)NCc1ccco1	.	.	.	/	.	22
CN(C(=O)CC1C(=O)NCCN1Cc1cccc(C(F)(F)F)c1)C1CCOCC1 (configuration not stated)	.	.	.	/	.	.
CC(=O)Nc1ccc(S(=O)(=O)N(C)CC(=O)N2CCN(C(=O)c3ccco3)CC2)cc1	.	.	.	/	.	.
COc1cccc(CNC(=O)[C@H]2CCCN2C(=O)[C@H]2CCCN2C(=O)N2CCCCC2)c1	/	/	.	/	.	/
SMILES	TLR9-MyD88 inh	NOD2-RIPK2 inh	rCAG RNA binder	TLR4-MyD88 BLA	PRMT1 inh	ABHD5 PLIN5 PPI
CC[n+]1c(/C=C/N(C)c2ccccc2)n(-c2ccccc2)c2ccc(-c3nc4ccccc4s3)cc21	.	31.4	/	/	/	36.4
COc1ccc(C(=O)N/C(=C/c2ccco2)C(=O)NCc2ccco2)cc1	.	.	.	/	24.6	.
COc1ccc(CCNC(=O)Nc2cccs2)c(OC)c1	.	.	.	/	23	.
CN(Cc1ccccc1)C(=O)c1ccc(NC(=O)Cc2ccc(NC(=O)C3CCN(S(=O)(=O)c4cccc([N+](=O)[O-])c4)CC3)cc2)cc1	.	.	.	/	.	.
COc1cccc(C2C(C(=O)c3ccc(C)o3)=C(O)C(=O)N2c2cc(C)on2)c1 (configuration not stated)	.	.	.	/	.	.
Clc1ccc2c(c1)C(N1CCNCC1)Cc1ccccc1S2 (configuration not stated)	.	.	/	.	/	32.8
O=C(O)CC(C(=O)O)N1C(=O)/C(=C/C=C/c2ccco2)SC1=S (configuration not stated)	.	.	.	/	54	.
O=C(N/N=C/C=C/c1ccc([N+](=O)[O-])cc1)C1COc2ccccc2O1 (configuration not stated)	.	.	.	.	.	.
O=C1NCCC12C(=O)Nc1ccccc12 (configuration not stated)	.	.	.	/	.	.
CC(O)C(O)C(O)C(O)C1NCCS1 (configuration not stated)	.	.	.	.	.	.
O=C(NNc1nc2cc3c(cc2s1)OCO3)c1ccc(F)cc1	.	.	.	.	23	.
O=S(=O)(NCc1ccco1)c1ccc(Cl)nc1	.	.	.	.	.	.
C/C(=N\NC(=O)CN(c1ccc(Oc2ccccc2)cc1)S(C)(=O)=O)C(C)(C)C	.	.	.	.	.	.
Cc1cc(C)n(C(=O)/C(C#N)=N/Nc2cc(Cl)cc(Cl)c2)n1	.	.	/	.	/	.
CCCn1c2ccccc2c2nnc(SCCN3CCOCC3)nc21	.	.	.	/	23.9	.
Cc1noc(C)c1NC(=O)N(C)C[C@H]1Oc2ccc(NC(=O)NC3CCCCC3)cc2C(=O)N([C@H](C)CO)C[C@@H]1C	.	.	.	/	.	.
O=C(Nc1ccccc1Cl)O[C@@H]1CC[C@@]23CCCN2C(=O)CCC[C@H]3C1	/	/	/	/	.	/
Cn1nc(C(=O)NC2CCCCC2)c2c1-c1ccccc1SC2	.	.	.	/	.	.
Cc1cc(Cl)cc2sc(=S)[nH]c12	.	.	.	/	22	.
CCOC(=O)/C=C1\Nc2ccccc2SC1=O	.	.	.	.	.	.
CC(=O)N1CC[n+]2c(-c3ccc(Cl)cc3Cl)csc21	.	.	.	.	57.0	.
CC(Nc1cccc2ccccc12)C(=O)N/N=C/c1ccccn1 (configuration not stated)	.	.	.	.	25	.
CCOCCCn1c(=N)c(C(=O)Nc2cc(C)on2)cc2c(=O)n3ccccc3nc21	/	/	/	.	/	/
C/C(=N/NC(=O)CN1CCN(Cc2ccccc2Cl)CC1)c1cccc(O)c1	/	/	.	/	.	/
O=C(O)CCCN1C(=O)/C(=C\c2ccccc2OCc2ccccc2)SC1=S	.	.	52	/	.	.
CC1CCN(C(=O)c2[nH]cnc2C(=O)Nc2ccon2)CC1	.	.	.	/	.	.
CCOC(=O)C1=C(C(=O)OCC)C2N(Cc3ccc(Br)cc3)c3ccccc3[C@@]23C[C@@H](C(=O)OC)N(S(=O)(=O)c2cccs2)C3=N1 (some centres not stated)	/	/	.	/	.	/
FC(F)Oc1ccc(-c2csc(NNC3=NCCCCC3)n2)cc1	.	.	.	.	38	.
